Source: PubChem BioAssay (EPA / NIEHS)
Activity calls are given as the source filed them. Rule for the calls: active = hit-call score of the fitted dose curve at least 0.9, where 1 is the maximum; inactive = score below 0.9.

Experiment: Tanguay_ZF_120hpf_DP24: Oregon State University Tanguay Lab 24 Hour Post-fertilization zebrafish Assay for Delayed Development (AID 2284390)
Procedure: Tanguay_ZF_120hpf is a whole embryo, multiplexed endpoint assay using zebrafish larvae exposed for 120 hours post fertilization on a 96-well plate.Tanguay_ZF_120hpf_DP24 is […] measured or calculated from the Tanguay_ZF_120hpf assay. It is designed to make measurements of zebrafish development as detected with brightfield microscopy of developing zebrafish embryos.Data from the assay component Tanguay_ZF_120hpf_DP24 was analyzed into 1 assay endpoints. This assay endpoint, Tanguay_ZF_120hpf_DP24, was analyzed in the positive analysis fitting direction relative to DMSO as the negative control and baseline of activity. Using a type of morphology reporter, gain-of-signal activity can be used to understand changes in developmentals as they relate to the whole embryo. To generalize the intended target to other relatable targets, this assay endpoint is annotated to the zebrafish development intended target family, where the subfamily is embryonic morphogenesis.
Zebrafish husbandry: Tropical 5D wild-type adult zebrafish were housed in at an approximate density of 1000 per 100 gallon tank at the Sinnhuber Aquatic Research Laboratory, Oregon State University, Corvallis, OR. Each tank was kept at standard laboratory conditions of 28C on a 14-h light/10-h dark photoperiod in fish water consisting of reverse osmosis water supplemented with a commercially available salt (Instant Ocean). Spawning funnels were placed into the tanks the night prior, and embryos were collected and staged. To increase bioavailability, the chorion was enzymatically removed using pronase (63.6mg/ml, >/= 3.5U/mg, Sigma-Aldrich: P5147) at 4 hours post fertilization (hpf) using a custom automated dechorionator.Chemical exposures: Six hpf dechorionated embryos were placed 1 embryo per well in a 96-well plate prefilled with 90 ul of EM using automated embryo placement systems (AEPS). Ten microliters of each row of dilution plate 2 was added to 2 exposure plates. The final DMSO concentration used was 0.64% (vol/vol). Thirty-two embryos were also exposed to 5uM trimethyltin chloride (positive control). Plates were sealed to prevent evaporation and foil covered to reduce light exposure and kept in a 28C incubator. Embryos were statically exposed until 120 hpf. At 24 hpf, embryos were assessed for photomotor response using a custom photomotor response analysis tool (PRAT) and for developmental toxicity endpoints (MO24: mortality at 24 hpf, DP: developmental progression, SM: spontaneous movement, and NC: notochord distortion). At 120 hpf, locomotor activity was measured using Viewpoint Zebralab and assessed for 13 endpoints. Zebrafish acquisition and analysis program (ZAAP), a custom program designed to inventory, acquire, and manage zebrafish data, was used to collect developmental endpoints as either present or absent (i.e., binary responses were recorded). If mortality occurred for an embryo (at either 24 or 120 hpf), the non-mortality endpoints were not measured.
With `NCC(F)(F)C(F)(F)C(F)(F)C(F)(F)F` the outcome was “inactive”.
For `FC(F)=C(F)C(F)(F)C(F)(F)C(F)(F)C(F)(F)C(F)(F)C(F)(F)F`, the outcome was “inactive”.
In the case of `OCCC(F)(F)C(F)(F)C(F)(F)C(F)(F)F`, the outcome is reported as “inactive”.
With `OC(O)(C(F)C(O)(O)C(F)(F)F)C(F)(F)F` the outcome was “inactive”.
For `FC(F)(F)COC(OCC(F)(F)F)OCC(F)(F)F`, the outcome was “inactive”.
In the case of `FC(F)C(F)(F)COCC1CO1` (stereo not given), the outcome is reported as “inactive”.
For `O=C(Cl)C(F)(F)C(F)(F)C(F)(F)C(=O)Cl`, the outcome was “inactive”.
With `C[Si](C)(C)C(F)(F)C(F)(F)C(F)(F)F` the outcome was “inactive”.
In the case of `FC(F)(F)C(F)(F)C(F)(F)C(F)(F)C(F)(F)C(F)(F)I`, the outcome is reported as “inactive”.
With `O=S(=O)(O)CCC(F)(F)C(F)(F)C(F)(F)C(F)(F)C(F)(F)C(F)(F)F` the outcome was “inactive”.
